In all, about 340,000 compounds went through this assay and about 3,300 (0.97%) were called active.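 Rule for the calls: active = mean activation above about 17%, with every replicate also reaching it (limit read from the data, passing the limit was not always enough); inconclusive = only one of the two conditions met; inactive = the rest.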 The full list was thinned out, with actives kept by preference.
target: Protein FosB (Mus musculus) (UniProt P13346); experiment: activators of delta FosB homodimer, primary screen, biochemical, fluorescence polarization, TAMRA-CDK5 oligo, single point (AID 493131); conditions: purified delta FosB, at 25 µM, hits give high values, percent of positive-control signal above neutral wells;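 note: fluorescence polarization rise as delta FosB binds a TAMRA Cdk5 AP-1 oligo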
Sequence (P13346 whole entry, looked up): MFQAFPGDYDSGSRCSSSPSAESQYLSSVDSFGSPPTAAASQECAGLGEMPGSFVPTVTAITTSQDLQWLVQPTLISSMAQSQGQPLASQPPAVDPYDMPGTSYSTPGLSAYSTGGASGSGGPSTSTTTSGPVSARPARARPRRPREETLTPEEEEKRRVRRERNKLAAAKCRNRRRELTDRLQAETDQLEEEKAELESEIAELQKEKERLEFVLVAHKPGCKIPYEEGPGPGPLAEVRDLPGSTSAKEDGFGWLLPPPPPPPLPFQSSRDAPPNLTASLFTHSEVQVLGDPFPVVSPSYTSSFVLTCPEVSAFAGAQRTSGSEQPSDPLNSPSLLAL

Row | SMILES | activation
1 | COc1ccc(/C=C/C(=O)Nc2ccc(C34CC5CC(CC(O)(C5)C3)C4)cc2)cc1OC | 51.4% (active)
2 | COc1ccccc1C1=Nc2cccc3cccc(c23)N1 | -1.27% (inactive)
3 | CN(C)C(=O)CSc1n[nH]c(-c2ccco2)n1 | 7.7% (inactive)
4 | N#Cc1c(N)nc2c3c(sc(=N)c2c1N)NC(=O)CC3c1ccccc1Cl (stereo not given) | 57.2% (active)
5 | Cn1ccc(=Nc2ccc(NC(=O)c3ccc(N=c4ccn(C)c5ccc([N+](=O)[O-])cc45)cc3)cc2)cc1 | 62.2% (active)
6 | CCOc1ccccc1-n1c(SCC(=O)NCc2ccco2)nnc1-c1ccncc1 | -2.73% (inactive)
7 | Cc1cccc(Nc2nnc(SCC(=O)c3c(N)n(C4CC4)c(=O)[nH]c3=O)s2)c1C | -2.18% (inactive)
8 | CCN(CC(=O)Nc1c(F)cccc1F)C(=O)Cc1cccs1 | 3.46% (inactive)
9 | Cn1c(=O)c2c(nc(Br)n2CCSc2nc3ccccc3o2)n(C)c1=O | 1.42% (inactive)
10 | CC1(C)CC(=O)c2c(n(S(=O)(=O)c3ccccc3)c3ccc(NS(=O)(=O)c4ccccc4)cc23)C1 | -1.95% (inactive)
11 | COc1ccc(OCC(O)CN(C)C(=O)C(C)Oc2ccccc2)cc1 (stereo not given) | 4.24% (inactive)
12 | COc1ccc(-c2cc3nc(C)c(CCC(=O)NC(C)CCc4ccco4)c(C)n3n2)c(OC)c1 (stereo not given) | -2.13% (inactive)
13 | O=[N+]([O-])c1cc2ccccc2nc1-c1ccccc1 | -4.74% (inactive)
14 | COc1ccc(-c2cc(=O)oc3cc(OC(C)C(=O)Nc4ccc(CN5CCOCC5)cc4)ccc23)cc1 (stereo not given) | 28.5% (active)
15 | Nc1ccc(C(=O)OCC(=O)NC2CCCc3ccccc32)cc1[N+](=O)[O-] (stereo not given) | 35.5% (active)
16 | CN1CCN(c2nc(Nc3ccc(O)cc3)nc3ccccc23)CC1 | 10.9% (inactive)
17 | COC(=O)c1ccc(C(=O)Nc2cc(Cl)ccc2Cl)cc1NC(=O)c1ccccc1C | -4.76% (inactive)
18 | COc1ccc(C2C(C(=O)Nc3ccccc3OC)=C(C)Nc3nnnn32)c(OC)c1 (stereo not given) | -2.93% (inactive)
19 | OCCCNC(c1ccccc1)c1ccc(O)cc1 (stereo not given) | -0.537% (inactive)
20 | COc1cc(O)c2c(=O)c3c(O)c(O)ccc3oc2c1OC | -1.22% (inactive)
21 | COc1cccc(C2CC(c3cccs3)=NN2C(=O)CSC2=NCCS2)c1OC (stereo not given) | -11.4% (inactive)
22 | O=C(NCCc1ccccn1)c1cc(-c2ccc(Cl)cc2)nc2ccccc12 | -16.7% (inactive)
23 | CCN(C(=O)CSc1nc2ccccc2n1CC)C1CCS(=O)(=O)C1 (stereo not given) | -12.5% (inactive)

Row | SMILES | activation
24 | O=C(COCc1cc(-c2ccc3c(c2)OCO3)on1)N1CCN(c2cccc(Cl)c2)CC1 | -10.2% (inactive)
25 | COc1ccccc1OCC(O)CN1CCOCC1 (stereo not given) | -1.24% (inactive)
26 | O=C(O)C1C2C=CC(O2)C1C(=O)Nc1ccccn1 (stereo not given) | 2.08% (inactive)
27 | CN(CCNC(=O)c1cc2c(-c3ccccc3F)nn(C)c2s1)C1CCCCC1 | -29% (inactive)
28 | CCCCn1c(N)c(N(CCC(C)C)C(=O)COC(=O)c2cccnc2OCC)c(=O)[nH]c1=O | 1.39% (inactive)
29 | COc1ccc(C)cc1NC(=O)CN(C)S(=O)(=O)c1ccc2c(c1)n(C)c(=O)c(=O)n2C | -14% (inactive)
30 | COc1ccccc1NC(=O)Nc1nnc(Cc2ccc(F)cc2)s1 | -2.06% (inactive)
31 | COc1ccc(N(CC(=O)N/N=C/c2cccc3c2OCCO3)S(=O)(=O)c2ccc(NC(C)=O)cc2)cc1 | -0.26% (inactive)
32 | O=C(Nc1cccnc1Cl)c1cc(-c2ccccc2O)on1 | 64.8% (active)
33 | COc1cc2[nH]c(=O)n(CCC(=O)NC3CCN(Cc4ccccc4)CC3)c(=O)c2cc1OC | -7.1% (inactive)
34 | Cc1ccc(C(=O)NNC(=O)c2cc3cc4ccccc4nc3s2)cc1 | 26.4% (active)
35 | COc1cccc(/C=C2\Sc3ccc(C(=O)NCC4CCCO4)cc3N(C)C2=O)c1 (stereo not given) | 0.556% (inactive)
36 | COC(=O)c1ccc2c(c1)S(=O)(=O)NC(=NCCCN1CCOCC1)S2 | 0.881% (inactive)
37 | CCNC(=O)COC(=O)/C=C/c1c(C)nn(Cc2cccc(OC)c2)c1Cl | -7.6% (inactive)
38 | CCc1ccc(C(=O)OCC(=O)NCC(F)(F)F)cc1 | -1.18% (inactive)
39 | COc1cccc(N2CC(NS(=O)(=O)c3cccs3)CC2=O)c1 (stereo not given) | 0.171% (inactive)
40 | Cc1cc(NC(=O)CSc2nc3cc(Cl)ccc3c(=O)n2Cc2ccco2)no1 | 41.2% (active)
41 | CCCCNC(=O)C(C)N(CCN(C)C)C(=O)CCCCCN1C(=O)NC(c2ccc(Cl)cc2)C(C(=O)OCc2ccccc2)=C1C (stereo not given) | 18.2% (active)
42 | O=c1[nH]snc1-c1c(Cl)cccc1Cl | -3.4% (inactive)
43 | COc1ccc(OCCCC(=O)Nc2nnc(C3CCCO3)s2)cc1 (stereo not given) | -9.89% (inactive)
44 | COc1ccc([N+](=O)[O-])cc1N(CC(O)Cn1nnc2ccccc21)S(=O)(=O)c1ccc(C)cc1 (stereo not given) | -8.08% (inactive)
45 | COc1ccc(NC(=O)CSc2nc(N)c(-c3ccccc3)c(=O)[nH]2)cc1 | -6.21% (inactive)
